Results as given in ChEMBL document CHEMBL4808148, “HDAC6 screening dataset using tau-based substrate in an enzymatic assay yields selective inhibitors and activators” (2021).
The campaign covered roughly 5,600 compounds. About 390 (7%) showed an effect of 50% or more. Only a selection was taken, and strong results are over-represented in it overall. Non-standard residues stand in square brackets, D forms with d. Residues, ends and D or L forms follow the SMILES beside them. dTrp(2-Me) = Cc1[nH]c2ccccc2c1C[C@@H](N)C(=O)O

How the values were obtained:
[1] = target: T1, Protein deacetylase HDAC6 (Homo sapiens) (UniProt Q9UBN7); conditions: at 10 µM
T1 sequence (whole entry): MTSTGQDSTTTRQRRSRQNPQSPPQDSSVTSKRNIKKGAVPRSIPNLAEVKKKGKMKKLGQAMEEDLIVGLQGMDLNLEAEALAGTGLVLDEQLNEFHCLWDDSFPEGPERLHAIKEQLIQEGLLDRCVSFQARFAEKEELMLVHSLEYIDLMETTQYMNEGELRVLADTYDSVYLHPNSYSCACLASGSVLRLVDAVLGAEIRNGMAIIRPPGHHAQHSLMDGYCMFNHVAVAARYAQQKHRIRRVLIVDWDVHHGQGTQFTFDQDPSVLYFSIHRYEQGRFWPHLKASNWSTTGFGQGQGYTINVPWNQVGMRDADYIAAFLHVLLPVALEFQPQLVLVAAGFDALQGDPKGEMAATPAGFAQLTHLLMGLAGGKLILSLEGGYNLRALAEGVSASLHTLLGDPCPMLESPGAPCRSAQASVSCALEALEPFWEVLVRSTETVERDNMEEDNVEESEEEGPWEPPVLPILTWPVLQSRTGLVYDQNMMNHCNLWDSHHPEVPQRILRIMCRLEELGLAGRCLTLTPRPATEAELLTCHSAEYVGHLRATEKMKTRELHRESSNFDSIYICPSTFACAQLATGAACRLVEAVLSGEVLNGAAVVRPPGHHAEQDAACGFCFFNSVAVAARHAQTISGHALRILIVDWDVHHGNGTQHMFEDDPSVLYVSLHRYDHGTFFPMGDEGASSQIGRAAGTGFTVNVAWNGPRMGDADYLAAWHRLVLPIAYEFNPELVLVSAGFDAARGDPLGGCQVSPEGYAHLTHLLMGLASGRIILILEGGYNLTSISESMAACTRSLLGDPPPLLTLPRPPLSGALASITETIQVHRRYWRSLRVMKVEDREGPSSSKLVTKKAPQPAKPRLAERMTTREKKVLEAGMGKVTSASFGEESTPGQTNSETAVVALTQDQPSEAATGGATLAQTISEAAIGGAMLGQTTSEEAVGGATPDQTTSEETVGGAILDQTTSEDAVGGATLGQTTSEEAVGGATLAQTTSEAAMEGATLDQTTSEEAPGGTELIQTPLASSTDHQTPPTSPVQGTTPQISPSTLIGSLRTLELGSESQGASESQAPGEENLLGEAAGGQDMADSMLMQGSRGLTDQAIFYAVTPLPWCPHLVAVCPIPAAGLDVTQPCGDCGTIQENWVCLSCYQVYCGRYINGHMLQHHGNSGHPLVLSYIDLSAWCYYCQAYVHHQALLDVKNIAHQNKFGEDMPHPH

[2] = target: Protein deacetylase HDAC6 (Homo sapiens) (UniProt Q9UBN7); conditions: at 10 µM; remark: listed apart in the source

Compound	inhibition [1] [%]	inhibition [2] [%]
CCc1cccc(CC)c1NC(=O)c1nn(C)c2c1CCc1cnc(Nc3ccc(C(=O)NC4CCN(C)CC4)cc3OC(F)(F)F)nc1-2	-2.89	–
COc1ccc(C(=O)N2CCCc3cc(C4=NNC(=O)SC4C)ccc32)cc1OC (configuration not stated)	7.12	–
O=S(=O)(N[C@H]1CC[C@@](c2cc(F)ccc2F)(S(=O)(=O)c2ccc(Cl)cc2)CC1)C(F)(F)F	19.5	–
O=C(NO)c1ccc2[nH]c(=O)c(CCCc3ccccc3)nc2c1	99.2	–
C[n+]1ccccc1C=NO	0.38	–
O=C1NCCN1CCN1CCC(c2cn(-c3ccc(F)cc3)c3ccc(Cl)cc23)CC1	3.95	–
Cc1ccc(-c2cn3c4c(sc3n2)CCCC4)cc1	98	–
CCC(=O)NC1Cc2ccccc2C(c2ccccc2)C1 (configuration not stated)	0.79	–
Cc1c[nH]c(=O)n(CCCN2CCN(c3ccccc3OCC(F)(F)F)CC2)c1=O	19.2	–
ANTIMONY POTASSIUM TARTRATE TRIHYDRATE, CHEMBL2097098	–	31.4
COc1ccc(Nc2nccc(NCCO)n2)cc1	37.2	–
Nc1ccc(C(=O)Oc2ccccc2)c(O)c1	108	–
O=C(CCCCCCNC(=O)c1cnc(N(c2ccccc2)c2ccccc2)nc1)NO	101	–
CCC(=O)c1ccc(O)cc1	7.92	–
COc1cc(C(=O)NC2CCN(C)CC2)c(F)cc1Nc1ncc2c(n1)N(C1CCCC1)CC(F)(F)C(=O)N2C	2.87	–
Cc1c(-c2ccc(-c3ccccc3F)cc2)nc2ccc(F)cc2c1C(=O)O	-9.14	–
CC(C)c1ccc2c(c1)CC[C@H]1[C@](C)(CN)CCC[C@]21C	10.1	–
COc1cc(C[C@@H]2NCCc3cc(O)c(O)cc32)cc(OC)c1OC	3.77	–
BIS(MALTOLATO)OXOVANADIUM(IV), CHEMBL286447	–	51.3
CNc1cc2c(Nc3cccc(Br)c3)ncnc2cn1	9.09	–
CCCCCCCCCCCCCCCCCCO	10.8	–
CSC[C@H](N)C(=O)O	15.3	–
CCOc1ccc(-c2nc(-c3cccc4c3CCC4NCCO)no2)cc1OCC (configuration not stated)	26.2	–
CN1c2c([nH]c(N)nc2=O)NC[C@@H]1CNc1ccc(C(=O)N[C@@H](CCC(=O)O)C(=O)O)cc1	11.1	–
Cc1ccc(/C(=C\CN2CCCC2)c2cccc(/C=C/C(=O)O)n2)cc1	-6.81	–
AURANOFIN, CHEMBL1366	–	-8.98

Compound	inhibition [1] [%]	inhibition [2] [%]
Cc1c(OCc2cccc(-c3ccc(C(=O)O)cc3)c2)cc2c(c1C)C(=O)C(C1CCCC1)C2 (configuration not stated)	-0.56	–
CN(C)CCC1(c2ccc(Cl)cc2)Cc2ccccc2C(=O)O1 (racemic)	3.8	–
Cc1cc(C)c2c(c1)[C@@H](N(Cc1cc(C(F)(F)F)cc(C(F)(F)F)c1)c1nnn(C)n1)CCCN2C[C@H]1CC[C@H](C(=O)O)CC1	4.11	–
COC1=C(OC)C(=O)C(C/C=C(\C)CC/C=C(\C)CC/C=C(\C)CC/C=C(\C)CC/C=C(\C)CC/C=C(\C)CC/C=C(\C)CC/C=C(\C)CC/C=C(\C)CCC=C(C)C)=C(C)C1=O	4.15	–
Antimonyl (potassium tartrate trihydrate), CHEMBL2097098	–	13.3
Cn1cc(C(=O)OCC2CCN(CCNS(C)(=O)=O)CC2)c2ccccc21	-8.82	–
Nc1nc(Nc2ccc(S(N)(=O)=O)cc2)nn1C(=O)c1c(F)cccc1F	38.5	–
CSc1ccc2c(c1)C(N1CCN(C)CC1)Cc1ccccc1S2 (configuration not stated)	62.7	–
Cc1[nH]c2ccccc2c1C[C@@H](NC(=O)[C@@H](N)Cc1c[nH]cn1)C(=O)N[C@@H](C)C(=O)N[C@@H](Cc1c[nH]c2ccccc12)C(=O)N[C@H](Cc1ccccc1)C(=O)N[C@@H](CCCCN)C(N)=O (H-H[dTrp(2-Me)]AW[dF]K-NH2)	-0.06	–
C/C=C(/C(=C/C)c1ccc(O)cc1)c1ccc(O)cc1	0.77	–
CC#CCC(C)[C@H](O)/C=C/[C@@H]1[C@H]2C/C(=C/CCCC(=O)O)C[C@H]2C[C@H]1O (some centres not stated)	-9.51	–
CN(C(=O)C(Cl)Cl)c1ccc(OC(=O)c2ccco2)cc1	5.17	–
O=C1NC(c2cccc([N+](=O)[O-])c2)=CCN1c1ccccc1O	31.3	–
c1ccc(-c2nc(CN3CCN(c4ncccn4)CC3)c[nH]2)cc1	-4.48	–
N[C@@]1(C(=O)O)CS(=O)(=O)[C@H]2[C@H](C(=O)O)[C@H]21	9.11	–
CCOC(=O)c1c(C)n(C)c2ccc(O)cc12	60.5	–
Nc1nccc2c1ncn2[C@@H]1O[C@H](CO)C(O)C1O (some centres not stated)	11	–
C#Cc1c[nH]c(=O)[nH]c1=O	-6.92	–
VERTEPORFIN, CHEMBL5314346	–	22.2
O=C1C=CC(=O)C2=C1C1c3ccccc3C2c2ccccc21	-5.86	–
O=C(N/N=C/c1ccc(O)c(O)c1)c1cc2ccccc2cc1O	59.7	–
O=C(O)c1ccc(CN2CCC(CN[C@@H]3C[C@H]3c3ccccc3)CC2)cc1	59.3	–
Cc1csc(NC(=O)CSc2ccc(-c3ccccc3)nn2)n1	31.4	–
CCCCc1nc2cc(/C=C/C(=O)NO)ccc2n1CCN(CC)CC	102	–
CC(CNS(=O)(=O)C(C)C)c1ccc(-c2ccc(C#N)cc2)cc1 (configuration not stated)	23.9	–
Cc1cc(O)c2c(=O)c3c(O)cc(O)c4c5c(O)cc(O)c6c(=O)c7c(O)cc(C)c8c1c2c(c34)c(c78)c65	85	–
